The panel holds about 79,000 compounds, 15% with a hit somewhere; the sample as a whole holds those more often. Unmarked numbers belong to inactive results. The source made the active and inactive calls. Cut-off read from the data, not from the text of the source: active = growth inhibition above about 70%; inactive = the rest.

The nature of one assay: NCI Yeast Anticancer Drug Screen. Data for the mgt1 strain (AID 153). To be noted: S. cerevisiae mgt1 mutant growth inhibition; at 33.0 µM; hits give high values. A digest of the protocol: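 Yeast mgt1 strain (DNA repair/cell-cycle alteration panel) exposed to compounds; growth inhibition measured relative to vehicle-treated controls.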
Turning to `O=[N+]([O-])c1cc[n+]([O-])cc1`, the growth inhibition is -16%.

In the case of `CC1(C)CC(=O)C(/C=N/c2nc(-c3ccccc3)cs2)=C(O)C1`, the growth inhibition is 22%.

For `Nc1nc(N)c2nc(CNc3ccc(C(=O)NC(CCC(=O)O)C(=O)O)cc3F)cnc2n1` (stereo unspecified), the growth inhibition was 36%.

Take `COC(=O)CC1(O)C(/C=C/c2ccccc2)C(C(=O)OC)C(=O)C(C(=O)OC)C1C(=O)OC` (stereo unspecified): the growth inhibition was 13%.

As to `CC(C)(C)c1ccc(NS(=O)(=O)c2ccc(N)cc2)cc1`, the growth inhibition was 2%.

In the case of `CCN(CC)CCNc1ccc([N+](=O)[O-])c2nc3ccccc3c(N)c12`, the growth inhibition is -21%.

In the case of `CCCCN(CCCC)C(=O)/C=C/c1ccccc1`, the growth inhibition is -1%.

On to `O=c1[nH]c(-c2ccccc2)nc2c1sc1nc3ccccc3n12`, for which the growth inhibition is -8%.

`O=[N+]([O-])c1ccc2c(c1)/C(=N/N=C1c3ccccc3Cc3ccccc31)c1cc([N+](=O)[O-])cc([N+](=O)[O-])c1-2`: the growth inhibition was 98% (active).

As to `CC(C)C(C)/C=C\C(C)C1CCC2C3=CC=C4CC(O)CCC4(C)C3CCC21C` (stereo unspecified), the growth inhibition is -9%.

Take `O=C1Nc2ccc(Br)cc2C1=Nc1ccc2c(c1)OCO2`: the growth inhibition is -15%.

As for `CCCCOCn1c(=O)[nH]c(=O)c2cc(Br)ccc21`, the growth inhibition is -32%.

Consider `Cc1ccc(S/C(=C\C(=O)O)c2ccccc2)cc1`, for which the growth inhibition is 4%.

Consider `O=[N+]([O-])/C=C/c1cc(Cl)c(/C=C/[N+](=O)[O-])cc1Cl`, for which the growth inhibition was 96% (active).

For `Cc1cc(S(=O)(=O)Nc2nnc3cnc4ccccc4n23)c(S)cc1Cl`, the growth inhibition was 26%.

With `O=C(/C=C/c1cc(Cl)cc(Cl)c1O)c1cccc(O)c1`, the growth inhibition was 99% (active).

As for `NC1CCCCC1N.Nc1c(N=Nc2ccc(-c3ccc(N=Nc4cc(S(=O)(=O)[O-])c5ccccc5c4N)cc3)cc2)cc(S(=O)(=O)[O-])c2ccccc12.[OH3+].[OH3+].[Pt+4]`, the growth inhibition is 94% (active).

With `COC(=O)CCC(NC(=S)N/N=C(\C)c1ccccn1)C(=O)OC` (stereo unspecified), the growth inhibition is 64%.

Consider `NC(=O)C(=O)NNc1ccccc1`, for which the growth inhibition was 76% (active).

As to `COc1cc(C2SCC(=O)N2c2ccc(-c3ccc(-n4c(-c5ccccc5)nc5ccccc5c4=O)cc3)cc2)ccc1O` (stereo unspecified), the growth inhibition is 2%.

As for `COc1ccc(/C=C/c2sc3ccccc3[n+]2CCCCI)cc1OC`, the growth inhibition was 76% (active).

On to `Cc1c(C(C)C)cc(OCCO)cc1C(C)C`, for which the growth inhibition was -12%.

As for `Cc1cc(NCCCCCCCCNc2cc(C)nc3cc(N)ccc23)c2ccc(N)cc2n1`, the growth inhibition is 98% (active).

Regarding `C=C(Cl)COC(=O)Nc1cccc(Cl)c1`, the growth inhibition was 16%.

In the case of `CC(=O)OC1CC2C(C)(C)C(=O)C=C[C@]2(C)C2CCC3(C)C(=CCC3[C@H](CO)C[C@H](O)C(=O)C(C)(C)O)[C@]12C` (stereo partly specified), the growth inhibition is 90% (active).

With `COc1ccc(/C=C/C(=O)c2ccccc2)cc1OC`, the growth inhibition was 55%.

For the compound `COc1c(O)c(C=O)c(Br)c(C=O)c1O`, the growth inhibition is 30%.

As for `O=[N+]([O-])c1cc(Cl)cnc1Br`, the growth inhibition is 12%.

Take `Cc1ccc2c(c1)C1(SC(C)C(=O)N1c1ccc(Cl)cc1)C(=O)N2` (stereo unspecified): the growth inhibition is 94% (active).

For the compound `COc1cc(CSc2ccc(O)cc2)cc(O)c1O`, the growth inhibition is 0%.

Consider `Cc1ccc2c3ccc4c(c3n(C)c2c1)C(=O)C=CC4=O`, for which the growth inhibition is 40%.

With `O=C(Nc1ccc(Cl)cc1)Nc1nnc2nc(C(C(=O)c3cccc([N+](=O)[O-])c3Cl)c3nc4nnc(NC(=O)Nc5ccc(Cl)cc5)n4[nH]c3=O)c(=O)[nH]n12`, the growth inhibition was 15%.

For `O=C(O)C1CC(c2ccccc2)=NN1c1ccccc1` (stereo unspecified), the growth inhibition was -1%.

Take `CCCCc1ccc(-n2c(C)c(COC(=O)NC)c(COC(=O)NC)c2C)cc1`: the growth inhibition is 99% (active).

Take `CCC(=O)c1cc(C(=O)C(=S)SC)cc(C(=O)C(=S)SC)c1`: the growth inhibition is 98% (active).

As for `CCn1c(O)c(C=Nc2ccccc2)s/c1=N/Nc1nc(-c2ccccc2)cs1`, the growth inhibition was 21%.

On to `Cc1ccccc1N=C(NO)c1ccccc1`, for which the growth inhibition was 30%.

For `Cc1nc2ccccc2nc1NNc1ccccc1`, the growth inhibition is -13%.

Staying with this assay, now noted: S. cerevisiae mgt1 mutant growth inhibition; at 100.0 µM; hits give high values.
Regarding `O=[N+]([O-])c1cc[n+]([O-])cc1`, the growth inhibition was 99% (active).

Regarding `CC1(C)CC(=O)C(/C=N/c2nc(-c3ccccc3)cs2)=C(O)C1`, the growth inhibition was 77% (active).

As to `Nc1nc(N)c2nc(CNc3ccc(C(=O)NC(CCC(=O)O)C(=O)O)cc3F)cnc2n1` (stereo unspecified), the growth inhibition is 63%.

On to `COC(=O)CC1(O)C(/C=C/c2ccccc2)C(C(=O)OC)C(=O)C(C(=O)OC)C1C(=O)OC` (stereo unspecified), for which the growth inhibition is 43%.

In the case of `CC(C)(C)c1ccc(NS(=O)(=O)c2ccc(N)cc2)cc1`, the growth inhibition is 28%.

With `CCN(CC)CCNc1ccc([N+](=O)[O-])c2nc3ccccc3c(N)c12`, the growth inhibition was -15%.

As for `CCCCN(CCCC)C(=O)/C=C/c1ccccc1`, the growth inhibition is 48%.

`O=c1[nH]c(-c2ccccc2)nc2c1sc1nc3ccccc3n12`: the growth inhibition is -25%.

On to `O=[N+]([O-])c1ccc2c(c1)/C(=N/N=C1c3ccccc3Cc3ccccc31)c1cc([N+](=O)[O-])cc([N+](=O)[O-])c1-2`, for which the growth inhibition is 93% (active).

As for `CC(C)C(C)/C=C\C(C)C1CCC2C3=CC=C4CC(O)CCC4(C)C3CCC21C` (stereo unspecified), the growth inhibition is -4%.

For `O=C1Nc2ccc(Br)cc2C1=Nc1ccc2c(c1)OCO2`, the growth inhibition is -30%.

For the compound `CCCCOCn1c(=O)[nH]c(=O)c2cc(Br)ccc21`, the growth inhibition is -32%.

Take `Cc1ccc(S/C(=C\C(=O)O)c2ccccc2)cc1`: the growth inhibition was 32%.

On to `O=[N+]([O-])/C=C/c1cc(Cl)c(/C=C/[N+](=O)[O-])cc1Cl`, for which the growth inhibition is 92% (active).

On to `Cc1cc(S(=O)(=O)Nc2nnc3cnc4ccccc4n23)c(S)cc1Cl`, for which the growth inhibition was 34%.

For `O=C(/C=C/c1cc(Cl)cc(Cl)c1O)c1cccc(O)c1`, the growth inhibition is 98% (active).

With `NC1CCCCC1N.Nc1c(N=Nc2ccc(-c3ccc(N=Nc4cc(S(=O)(=O)[O-])c5ccccc5c4N)cc3)cc2)cc(S(=O)(=O)[O-])c2ccccc12.[OH3+].[OH3+].[Pt+4]`, the growth inhibition is 84% (active).

Regarding `COC(=O)CCC(NC(=S)N/N=C(\C)c1ccccn1)C(=O)OC` (stereo unspecified), the growth inhibition is 91% (active).

With `NC(=O)C(=O)NNc1ccccc1`, the growth inhibition was 97% (active).

Turning to `COc1cc(C2SCC(=O)N2c2ccc(-c3ccc(-n4c(-c5ccccc5)nc5ccccc5c4=O)cc3)cc2)ccc1O` (stereo unspecified), the growth inhibition was 28%.

As for `COc1ccc(/C=C/c2sc3ccccc3[n+]2CCCCI)cc1OC`, the growth inhibition is 98% (active).

Regarding `Cc1c(C(C)C)cc(OCCO)cc1C(C)C`, the growth inhibition is 7%.

For the compound `Cc1cc(NCCCCCCCCNc2cc(C)nc3cc(N)ccc23)c2ccc(N)cc2n1`, the growth inhibition was 95% (active).

As for `C=C(Cl)COC(=O)Nc1cccc(Cl)c1`, the growth inhibition is 96% (active).

Turning to `CC(=O)OC1CC2C(C)(C)C(=O)C=C[C@]2(C)C2CCC3(C)C(=CCC3[C@H](CO)C[C@H](O)C(=O)C(C)(C)O)[C@]12C` (stereo partly specified), the growth inhibition was 94% (active).

Take `COc1ccc(/C=C/C(=O)c2ccccc2)cc1OC`: the growth inhibition is 96% (active).

Take `COc1c(O)c(C=O)c(Br)c(C=O)c1O`: the growth inhibition was 82% (active).

Consider `O=[N+]([O-])c1cc(Cl)cnc1Br`, for which the growth inhibition is 19%.

`Cc1ccc2c(c1)C1(SC(C)C(=O)N1c1ccc(Cl)cc1)C(=O)N2` (stereo unspecified): the growth inhibition is 99% (active).

Take `COc1cc(CSc2ccc(O)cc2)cc(O)c1O`: the growth inhibition is 2%.

Take `Cc1ccc2c3ccc4c(c3n(C)c2c1)C(=O)C=CC4=O`: the growth inhibition is 78% (active).

In the case of `O=C(Nc1ccc(Cl)cc1)Nc1nnc2nc(C(C(=O)c3cccc([N+](=O)[O-])c3Cl)c3nc4nnc(NC(=O)Nc5ccc(Cl)cc5)n4[nH]c3=O)c(=O)[nH]n12`, the growth inhibition is 47%.

Regarding `O=C(O)C1CC(c2ccccc2)=NN1c1ccccc1` (stereo unspecified), the growth inhibition is 95% (active).

Regarding `CCCCc1ccc(-n2c(C)c(COC(=O)NC)c(COC(=O)NC)c2C)cc1`, the growth inhibition was 94% (active).

For the compound `CCC(=O)c1cc(C(=O)C(=S)SC)cc(C(=O)C(=S)SC)c1`, the growth inhibition was 95% (active).

`CCn1c(O)c(C=Nc2ccccc2)s/c1=N/Nc1nc(-c2ccccc2)cs1`: the growth inhibition was 24%.

In the case of `Cc1ccccc1N=C(NO)c1ccccc1`, the growth inhibition was 95% (active).

With `Cc1nc2ccccc2nc1NNc1ccccc1`, the growth inhibition is 26%.
